Shown is part of a subset that was picked to be rich in hits.
ID4 SMM – binders of human ID4 protein; P47928; small molecule microarray, Flag-ID4 binding, fluorescence F/B; calls only; 31,000 tested, 1.2% active; call rule not given here;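 note: a binder raises fluorescence above local background on the spot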
Target sequence (P47928 whole entry, looked up): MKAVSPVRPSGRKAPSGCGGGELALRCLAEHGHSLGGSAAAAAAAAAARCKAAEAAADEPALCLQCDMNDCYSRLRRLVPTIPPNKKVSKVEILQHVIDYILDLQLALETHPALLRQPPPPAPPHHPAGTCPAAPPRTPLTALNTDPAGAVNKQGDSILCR
* = called active by the depositor; i = inactive; + = active, no number.

SMILES	ID4 SMM
C[C@@H]1CN([C@H](C)CO)C(=O)c2cc(-c3cccc(C(=O)N(C)C)c3)cnc2O[C@@H]1CN(C)C	i
C[C@H](CO)N1C[C@H](C)[C@@H](CN(C)C)Oc2ccc(NC(=O)Nc3ccc4c(c3)OCO4)cc2C1=O	i
COC(=O)c1c2oc(c1C(=O)OC)C(=O)N[C@H](Cc1ccccc1)Cn1cc(nn1)CNC(=O)[C@H](Cc1ccccc1)NC(=O)N[C@@H](CO)CC2	+
Cc1cccc(C(=O)NCc2n[nH]c(=S)n2-c2ccccc2)c1	+
COc1ccc(-n2c(/C=C/N(C)C)c([N+](=O)[O-])c3ccc(OC(C)=O)c(COC(C)=O)c32)cc1	i
CCCN(C)C[C@@H]1Oc2ncc(-c3cccc(C(=O)N(C)C)c3)cc2C(=O)N([C@@H](C)CO)C[C@H]1C	+
COC(=O)c1c(NC(=O)c2ccc(NS(C)(=O)=O)cc2)sc2c1CCCC2	i
COc1c(Cl)cc(C(=O)Nc2sc3c(c2C(=O)NC2CCS(=O)(=O)C2)CCC(C)C3)cc1Cl (stereo not given)	i
COC(=O)c1ccc(C)c(NC(=O)COc2ccccc2C)c1	i
Cn1c(SCC(=O)c2ccccc2)nnc1-c1cc2ccccc2o1	i
C[C@H]1CN([C@@H](C)CO)C(=O)c2cc(C3=CCCCC3)cnc2O[C@@H]1CN(C)Cc1ccccc1F	i
CCCC[C@@H](O)c1cc(OC)cc(=O)o1	i
CNC[C@@H]1OCCCC[C@H](C)Oc2ccc(NS(=O)(=O)c3cccs3)cc2C(=O)N([C@@H](C)CO)C[C@H]1C	i
CC(C)(C)c1ccc(C(=O)NCCNc2ccccc2[N+](=O)[O-])cc1	i
CN1C(=O)c2cccc(NC(=O)C3COc4ccccc4O3)c2C1=O (stereo not given)	i
CC(=O)Nc1ccc(NC(=O)CN(c2ccc(F)cc2)S(C)(=O)=O)cc1	i
CCc1cccc(OCC(=O)Nc2cccc(-c3nnc(-c4ccccc4)o3)c2)c1	i
COc1ccc(S(=O)(=O)N2CCN(Cc3ccc(OCCO)cc3)CC2)cc1	+
CCOc1ccc(NC(=O)C(C)Sc2nc3ccccc3c(=O)n2-c2cccc(C)c2)cc1 (stereo not given)	i
O=C1c2ccccc2C(=O)N1[C@@H]1CCCN(Cc2ccc(OCCO)cc2)C1	i
NS(=O)(=O)c1ccc(NC(=S)NCCN2CCOCC2)cc1	i
C[C@H]1CCCCO[C@@H](CN(C)C(=O)Nc2ccccc2)[C@@H](C)CN([C@@H](C)CO)C(=O)c2cc(NS(C)(=O)=O)ccc2O1	i
Cc1ccc2c(C)c(C(=O)Nc3sc4c(c3C(=O)NCc3ccco3)CCC4)oc2c1	i
O=C1c2ccccc2C(=O)N1C[C@@H]1CCCN(Cc2cccc(OCCO)c2)C1	i
COC(=O)c1ccccc1NC(=O)CNC(=O)c1cccs1	i
SMILES	ID4 SMM
CC(C)C#Cc1cnc2c(c1)C(=O)N([C@@H](C)CO)C[C@H](C)[C@@H](CN(C)C(=O)c1cccnc1)O2	i
Cn1c(SCC(=O)Nc2ccc(Oc3ccccc3)cc2)nnc1-c1ccncc1	i
CNC[C@@H]1Oc2ccc(NS(=O)(=O)c3ccccc3)cc2CC(=O)N([C@@H](C)CO)C[C@H]1C	+
C[C@@H]1CN([C@@H](C)CO)C(=O)c2cc(-c3cccc(C(=O)N(C)C)c3)cnc2O[C@@H]1CN(C)C	i
CNC[C@@H]1Oc2ccc(NS(=O)(=O)c3ccccc3)cc2C(=O)N([C@@H](C)CO)C[C@@H]1C	i
O=C1c2ccccc2C(=O)N1C[C@@H]1CCCN(Cc2ccc(OCCO)cc2)C1	+
CC(C)[C@@H]1NC(=O)[C@H](Cc2ccccc2)NC(=O)[C@@H](CC(=O)O)NC(=O)CNC(=O)[C@H](CCCN=C(N)N)NC1=O	i
Cn1c(=O)c2c(nc(NCCN)n2C)n(C)c1=O	i
C[C@@H]1CN([C@H](C)CO)C(=O)c2cc(-c3ccc(C(=O)N(C)C)cc3)cnc2O[C@H]1CN(C)C	+
CC(=O)c1ccc(NC(=O)CSc2nc3ccc(NC(=O)c4ccccc4Cl)cc3s2)cc1	i
COc1cc(OC)c(NC(=O)CSc2nnc(C)s2)cc1Cl	i
COC(=O)c1c2oc(c1C(=O)OC)C(=O)N(C)Cc1cn(nn1)C[C@H](Cc1ccccc1)NC(=O)N[C@H](CO)CC2	+
CCC(C)c1ccc(NC(=O)CSc2nc3ncccc3[nH]2)cc1 (stereo not given)	i
COc1cccc(OCC(=O)Nc2ccc(-c3nc4ccccc4[nH]3)cc2)c1	+
C[C@H]1CN([C@@H](C)CO)C(=O)c2cc(C#Cc3ccccn3)cnc2O[C@H]1CN(C)Cc1ccccc1	i
Cc1ccc(OCCCCSc2nc(C)cc(=O)[nH]2)c(C)c1	i
C[C@@H]1CN([C@H](C)CO)C(=O)c2cc(-c3ccncc3)cnc2O[C@H]1CN(C)Cc1ccc(F)cc1	i
O=C(CSc1nnc(-c2ccco2)o1)c1ccc(Oc2ccccc2)cc1	i

Screening results as filed in PubChem.
